# Screening data (PubChem BioAssay)
# Sampled rows, rich in hits. Any-hit rate of the full collection: about 3.1%.
# E coli Lon inh = inhibitors of E. coli Lon protease, primary screen, biochemical, fluorescence polarization; P0A9M0; inhibition, % at 7.94 µM; hit rate 0.42% among 360,000; purified E. coli Lon protease; in the data active = inhibition above about 13%, passing the limit was not always enough;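 note: 0% = enzyme with probe and DMSO and 100% = no enzyme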
# Target sequence (P0A9M0 whole entry, looked up): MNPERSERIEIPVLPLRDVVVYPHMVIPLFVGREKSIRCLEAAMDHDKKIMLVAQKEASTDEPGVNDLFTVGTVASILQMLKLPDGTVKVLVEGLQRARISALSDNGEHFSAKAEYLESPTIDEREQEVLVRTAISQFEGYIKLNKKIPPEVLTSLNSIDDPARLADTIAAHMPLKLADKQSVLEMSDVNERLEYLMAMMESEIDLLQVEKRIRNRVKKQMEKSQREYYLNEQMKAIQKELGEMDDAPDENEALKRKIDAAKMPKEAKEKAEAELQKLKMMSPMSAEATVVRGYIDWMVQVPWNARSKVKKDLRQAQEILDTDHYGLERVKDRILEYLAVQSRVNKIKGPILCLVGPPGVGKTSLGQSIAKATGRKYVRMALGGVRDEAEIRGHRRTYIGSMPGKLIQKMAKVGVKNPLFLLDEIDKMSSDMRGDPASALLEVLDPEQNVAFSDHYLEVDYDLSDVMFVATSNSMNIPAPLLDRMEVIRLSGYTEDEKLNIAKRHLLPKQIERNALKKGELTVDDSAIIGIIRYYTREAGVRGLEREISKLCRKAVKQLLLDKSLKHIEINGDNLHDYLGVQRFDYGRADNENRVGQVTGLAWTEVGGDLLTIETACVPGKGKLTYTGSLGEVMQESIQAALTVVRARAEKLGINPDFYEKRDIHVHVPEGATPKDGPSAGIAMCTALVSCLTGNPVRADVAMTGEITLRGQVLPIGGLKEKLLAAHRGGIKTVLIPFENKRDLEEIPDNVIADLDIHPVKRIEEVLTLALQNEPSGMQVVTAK
# Rin1-Abl PPI inh = inhibitors of Rin1-Abl protein binding, primary screen, biochemical, TR-FRET. Tyrosine-protein kinase ABL1 (Homo sapiens) + Ras and Rab interactor 1 (Homo sapiens), …. inhibition, % at 7.35 µM. hit rate 0.4% among 360,000. AID 588664, 2011; in the data active = inhibition above about 5%, passing the limit was not always enough
# PAFAH1B3 FP inh = PAFAH1B3 enzyme inhibitors, primary screen, biochemical, fluorescence polarization, human; Platelet-activating factor acetylhydrolase IB subunit alpha1 (Homo sapiens), Q15102; recombinant PAFAH1B3, FP-rhodamine probe; inhibition, % at 3.39 µM; hit rate 0.28% among 340,000; AID 492972, 2010;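 active = inhibition above the screen-wide average of all tested compounds plus 3 SD, cut at about 25% in these data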;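 note: 0% = enzyme with DMSO only and 100% = wells lacking PAFAH1B3 protein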
# PAFAH2 inh = PAFAH2 enzyme inhibitors, primary screen, biochemical, fluorescence polarization, human. inhibition, % at 3.39 µM. Platelet-activating factor acetylhydrolase 2, cytoplasmic (Homo sapiens), Q99487. recombinant PAFAH2, FP-rhodamine activity probe. AID 492956, 2010. hit rate 0.99% among 340,000;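 active = inhibition above the mean over all tested compounds plus 3 SD, cut at about 30% in these data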;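 note: inhibitors block probe labeling of enzyme so polarization drops; 0% = enzyme with DMSO and 100% = wells lacking PAFAH2 protein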
# pPAFAH FP inh = pPAFAH enzyme inhibitors, primary screen, biochemical, fluorescence polarization, human; Platelet-activating factor acetylhydrolase (Homo sapiens), Q13093; recombinant pPAFAH, FP-rhodamine probe fluorescence polarization; inhibition, % at 3.39 µM; hit rate 1.5% among 330,000; AID 463082, 2010;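 active = inhibition above the mean inhibition across the screen plus 3 SD, cut at about 25% in these data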;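 note: inhibitors block binding of the rhodamine activity-based probe so polarization drops; 0% = enzyme with DMSO and 100% = wells lacking pPAFAH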
# PAFAH1B2 FP inh = PAFAH1B2 enzyme inhibitors, primary screen, biochemical, fluorescence polarization, human; recombinant PAFAH1B2, FP-rhodamine activity probe; AID 492953, 2010; hit rate 1.2% among 340,000; inhibition, % at 3.39 µM;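 active = inhibition above the mean of all tested compounds plus 3 SD, cut at about 24% in these data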;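 note: 0% = enzyme with DMSO and 100% = wells lacking PAFAH1B2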
# * marks the source's active call; other numbers are inactive results; nt = not tested or not shown.
SMILES,E coli Lon inh,Rin1-Abl PPI inh,PAFAH1B3 FP inh,PAFAH2 inh,pPAFAH FP inh,PAFAH1B2 FP inh
CCCc1cc(CN2CCOCC2)c(O)c(CN2CCOCC2)c1O,-9,0,16,2,nt,8
CC(C)(C)c1cc(=O)n(-c2ccccc2)[nH]1,3,13*,12,8,5,1
C=C1CCC[C@]2(C)C[C@H]3OC(=O)C(CNC(C)(CO)CO)[C@H]3CC12 (stereo partly specified),3,-3,-1,33*,3,28*
COc1ccc(/C=C/C(=O)Nc2ccc(C)c(S(=O)(=O)N3CCOCC3)c2)cc1,-7,3,1,-3,-3,-4
O=C(O)c1cccc(N2C(=O)CSC2c2ccccc2)c1 (stereo unspecified),1,-1,6,-8,3,27*
CNC(=O)COC(=O)c1cc(-c2ccco2)nc2ccccc12,6,-5,7,12,25*,1
CN(Cc1cccc(Cl)c1Cl)C(=O)c1ccccc1SCC(=O)N1CCCC1,3,-1,4,8,nt,5
CCOc1ccc(CCNC(=O)c2ccc3ccccc3n2)cc1OCC,-14,3,0,-1,-5,0
Cc1cc(SCC(=O)OCC(=O)N2CCN(C(=O)c3ccco3)CC2)c(C)cc1Br,-10,-1,2,2,22,5
COc1ccc(/C=C/C(=O)OCC(=O)NC2CCCC(C)C2C)c(OC)c1 (stereo unspecified),-12,3,-1,76*,29*,-2
COc1ccc(NS(=O)(=O)c2cccc(C(=O)N3CCCCCCC3)c2)cc1,4,0,9,5,34*,8
C[C@H](CO)N1C[C@H](C)[C@@H](CN(C)C(=O)Nc2ccccc2)Oc2ccc(NC(=O)Nc3ccc(C(F)(F)F)cc3)cc2C1=O,-11,0,-52,-92,-23,-28
N#Cc1ccccc1S(=O)(=O)N1CCN(C(=O)C2CCCC2)CC1,0,1,6,-5,3,0
CCCN(C)C1CN(Cc2cn(Cc3cccc(Cl)c3)nn2)S(=O)(=O)C1 (stereo unspecified),-6,nt,nt,nt,nt,nt
CC1(OC(=O)c2ccc(Cl)nc2)C(=O)C=C2C=C(c3ccsc3)OC=C2C1=O (stereo unspecified),nt,nt,nt,nt,47*,nt
O=C1C=C(NCc2ccc(Cl)cc2)CC(c2ccco2)C1 (stereo unspecified),-3,-2,12,11,11,29*
CSCC(=O)N1CCCC(N2CCN(c3ccc(F)cc3)CC2)C1 (stereo unspecified),-6,-2,1,3,2,6
COC(=O)C1=C(CSc2nc3c(cc2C#N)CN(C)CC3)OC(N)=C(C#N)C1c1ccc(F)cc1 (stereo unspecified),-18,1,16,13,26*,10
O=[N+]([O-])c1ccccc1N/N=C/c1c[nH]c2ccccc12,-1,-1,12,9,25*,4
COc1cc(/C=C/C(=O)O)cc(OC)c1OC,-4,-2,3,-4,3,-4
COc1cc(/C=C(\C#N)c2nc3c(s2)CCCC3)ccc1O,nt,nt,nt,nt,35*,nt
CN(C)C(CNC(=O)c1cccc(S(=O)(=O)N2CC3(C)CC2CC(C)(C)C3)c1)c1ccco1 (stereo unspecified),-12,4,3,11,4,13
Nc1cccc2cc(S(=O)(=O)O)ccc12,-8,1,49*,30*,nt,31*
Cc1nn(C(=O)c2ccco2)c(C)c1Sc1ccc(Cl)cc1,-4,-1,1,5,-1,4
CCN(CC)S(=O)(=O)c1ccc2c(c1)nc(CCC(=O)Nc1ccc3c(c1)OCO3)n2CC,-3,3,2,6,6,3
SMILES,E coli Lon inh,Rin1-Abl PPI inh,PAFAH1B3 FP inh,PAFAH2 inh,pPAFAH FP inh,PAFAH1B2 FP inh
Cc1cc(C(=O)N/N=C2\CCCC(=O)C2)c(C)n1-c1ccccc1,-29,-1,7,-4,28*,-2
COC/C=C/C1=CC2=CC(=O)C(C)(OC(=O)c3cnc4ccccc4n3)C(=O)C2=CN1CCc1ccccn1 (stereo unspecified),nt,nt,nt,nt,25*,nt
O=C(O)C1(c2ccccc2)CCN(S(=O)(=O)c2ccccc2)CC1,2,1,6,-2,5,16
COc1cc(C)c(Cl)cc1S(=O)(=O)N1CCSC1,4,0,15,7,nt,2
CCN(C[C@H]1N[C@@](C)(C(=O)OC)[C@H]2C(=O)N(C)C(=O)[C@@H]12)C(=O)Nc1ccc(C(F)(F)F)cc1,-5,1,-5,13,2,2
Nc1c(C(=O)NCCc2ccc(Cl)cc2)sc2ccc(S(=O)(=O)N3CCCCC3)cc12,nt,nt,nt,nt,2,nt
Cc1ccc(C(=O)OCC(=O)N2c3ccccc3NC(=O)C2(C)C)cc1S(=O)(=O)N1CCCCC1,-5,-3,8,8,4,27*
CCc1cc(C(=O)O)c(NC(=O)/C=C/c2ccc(OC)c(OC)c2)s1,3,1,6,9,19,25*
CCN(C[C@H]1N[C@@](Cc2ccccc2)(C(=O)OC)[C@H]2C(=O)N(C)C(=O)[C@@H]12)C(=O)Nc1ccc(Cl)cc1,3,-3,15,6,3,3
CC(NC(=O)CN(C)S(=O)(=O)c1cccc2nsnc12)c1ccccc1 (stereo unspecified),3,-2,3,1,2,31*
O=C(N[C@@H](Cc1ccc(Br)cc1)C(=O)O)OCC1c2ccccc2-c2ccccc21,4,2,-2,6,14,70*
CN1CCN(c2ccc(CNC(=O)C3Cc4c(-c5ccccc5Oc5ccccc5)ccnc4O3)cc2)CC1 (stereo unspecified),-6,-5,nt,nt,nt,nt
CCOc1ccc(S(=O)(=O)N2CN(c3cccc(C(C)=O)c3)c3nc4ccccc4nc32)cc1,4,1,-6,12,4,-1
CCN(C(=O)CSc1nc2cc(C(F)(F)F)ccc2n1Cc1ccccc1)C1CCS(=O)(=O)C1 (stereo unspecified),-1,2,8,6,29*,-2
CC(O)[C@H]1CNC(=O)C(=O)N1CCC12CC3CC(CC(C3)C1)C2 (stereo partly specified),-6,1,10,13,0,25*
O=C(COC(=O)c1cc(-c2ccco2)nc2ccccc12)NCc1ccccc1,-5,-1,1,4,34*,-3
CCN(C1CCCCC1)S(=O)(=O)c1ccc(S(=O)(=O)NCCc2ccncc2)cc1,-6,5,11,7,10,25*
Cc1ccc(Oc2ccc(OCC(=O)OC3CCS(=O)(=O)C3)cc2)cc1 (stereo unspecified),nt,nt,nt,nt,31*,nt
c1ccc(-c2ccncn2)cc1,-1,-3,8,0,nt,1
Clc1ccc(-c2c(C3=NCCCN3)nnn2-c2ccc(Cl)cc2)cc1,-2,4,0,5,nt,1
